Assay outcomes (PubChem BioAssay)
A selection: hits, their analogues and other compounds. The true share with any hit is near 11%.
Pf growth 48h: Primary qHTS for delayed death inhibitors of the malarial parasite plastid, 48 hour incubation; Potency, µM (doses to about 28.7 µM), actives largely listed as inhibitors; actives 5.9% (n = 310,000); P. falciparum luciferase growth in erythrocytes, 48 h
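Here the parasites carry a stable luciferase gene and grow inside erythrocytes in Albumax-based RPMI medium with compound for one erythrocytic cycle. Activity is scored as loss of luminescent signal.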
AMA1-RON2 inh: qHTS for Inhibitors of AMA1-RON; Towards Development of Antimalarial Drug Lead: Primary Screen | Plasmodium falciparum AMA1 (3D7) - RON2 peptide interaction | AlphaScreen AMA1-biotinylated RON2 peptide binding | Potency, µM (titrated, usually from 58.2 µM), actives largely listed as inhibitors | actives 0.2% (n = 360,000) | AID 720542, 2013; note: nearly all actives have a fitted effect of over 45% in size
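AMA1 (3D7) with his tag at 25 nM final met compounds first, then biotinylated RON2 peptide at 25 nM; detection used donor plus acceptor beads, 10 µg/mL apiece, read by AlphaScreen after 30 min at room temperature.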
Pf growth 96h: Primary qHTS for delayed death inhibitors of the malarial parasite plastid, 96 hour incubation; Potency, µM (top dose mostly 28.7 µM), usual class: inhibitors; AID 504834, 2011; actives 6.9% (n = 320,000); P. falciparum luciferase reporter growth, 96 h
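Parasite growth measured via integrated firefly luciferase reporter in P. falciparum. Infected erythrocytes at 2% hematocrit, 0.05% parasitemia final were treated 96 hours at 37 C under 5% CO2, and luminescence was read.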
HCV inh: qHTS Assay for Inhibitors of Hepatitis C Virus (HCV); actives 3.4% (n = 340,000); Huh7.5.1 HCVcc-Cre infection, luciferase reporter, 44 h; Potency, µM (series often up to 41.8 µM), actives largely listed as inhibitors
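1,000 cells/well; 4 h culture; + compound; + HCVcc-Cre (~0.5 moi); 44 h; luciferase substrate, RT 15 min; read 15 sec.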
Hits are given with their value; - = inactive; ? = inconclusive; . = no result given; [ ] = dose if it differs, or a comment. Calls come from the whole dose curve; as a rule, active = well fitted curve in the direction sought with a large enough effect; inconclusive = small, poorly fitted or top-dose-only effect, or another doubt; inactive = no such curve, though single readings can be large; an effect the other way counts as inactive or inconclusive.

SMILES	Pf growth 48h	AMA1-RON2 inh	Pf growth 96h	HCV inh
O=C(OCC(=O)c1ccc(Cl)cc1Cl)c1ccccn1	.	-	.	-
Cc1ccc(CN2CCC(CNC(=O)c3ccc(NC(=O)C4=CSCCO4)cc3)CC2)cc1	?	-	?	13µM
COc1ccc2oc(C(=O)OCc3c(C)noc3C)c(C)c2c1	-	-	-	?
N#Cc1c(Nc2ccccc2)[n+]([O-])c2ccc(Cl)cc2[n+]1[O-]	.	-	.	2.82µM
CCOC(=O)c1sc(NC(=O)c2cccc(S(=O)(=O)N3CCc4ccccc43)c2)c(C#N)c1C	?	-	-	10µM
O=C(NCCCn1ccnc1)c1ccc(Cl)cc1	-	-	-	-
Cc1onc(C(=O)N2CCN(Cc3ccccc3)CC2)c1[N+](=O)[O-]	-	-	14.7µM	-[8.37 µM]
CCN(CC)S(=O)(=O)c1ccc(N2CCCC2)c(NC(=O)c2nn(C)c(=O)c3ccccc23)c1	13µM	-	13µM	?
COc1ccc(C2CC(=O)Oc3c(C(CCN4CCOCC4)c4cc(OC)c(OC)c(OC)c4)c(OC)cc(OC)c32)cc1 (centres undefined)	9.3µM	-	?	-
COc1ccc(-n2c(Cc3cccn3C)nnc2SCC(=O)Nc2cccc(NC(C)=O)c2)cc1	-	-	-	-
Cc1cccn2c(=O)c3cc(C#N)c(=N)n(Cc4cccnc4)c3nc12	.	-	.	-
COc1ccc(CNC(=O)CC2C[C@H](C(=O)N3CCOCC3)[C@@]3(CCC4CCCC4)c4[nH]c5ccccc5c4CCN3C2=O)cc1OC (some centres undefined)	.	-	.	7.94µM
Cn1ccc2c(N3CCCCCCC3)cc3c(c21)C1CCC3O1 (centres undefined)	.	25.1µM	.	.
O=[N+]([O-])c1ccc(N2CCNCC2)c(Cl)c1	-	-	-	?
CCCCC1(Cc2cccc([N+](=O)[O-])c2)C(=O)N(c2ccccc2)N(c2ccccc2)C1=O	3.7µM	-	?	6.31µM
COc1ccc(N2Cc3cccc(C(=O)NC(C)CCc4ccco4)c3C2=O)cc1 (centres undefined)	.	-	11.7µM	-
Cc1ccc(NS(=O)(=O)c2ccc3c(c2)C(=O)c2ccccc2C3=O)c(C)c1	-	-[11.6 µM]	?	?
COc1ccc(CN(C)C(=O)CCl)cc1	13.1µM	-	10.4µM	?
COc1ccc(CCCC(=O)NCc2ccccc2)cc1C	-	-	?	?
Cc1nc(NC(=O)C(C)(C)C)sc1-c1nc(N)sc1-n1cc(-c2ccccc2)nn1	.	-	.	.
Cc1cccc(N(C(=O)CCC(=O)Nc2cc(C)on2)C(C(=O)NC2CCCC2)c2ccccc2)c1 (centres undefined)	?	-	?	-
Cc1cccn2c(=O)c3cc(C(N)=S)c(=N)n(CCCOC(C)C)c3nc12	.	-	?	11µM
C#CCOCCOCCOCCNc1nc(N2CCN(C(=O)[C@H]([C@@H](C)CC)n3cc([C@@H](N)CC(C)C)nn3)CC2)nc(N2CCN(C(=O)[C@H](Cc3cc4ccccc4[nH]3)n3cc([C@@H](N)CC(C)C)nn3)CC2)n1	10µM	.	3.3µM	.
COC(=O)C(C)N1CCC(=O)c2ccccc2S1(=O)=O (centres undefined)	-	-	-	-
Cc1ccc(NC(=O)CSc2nnnn2-c2cccnc2)c(C)c1	-	-	-	-
SMILES	Pf growth 48h	AMA1-RON2 inh	Pf growth 96h	HCV inh
CS(=O)(=O)N1CCC(C(=O)Nc2cc(Cl)c(Cl)cc2Cl)CC1	-	-	2.1µM	-
CCOc1c(Cl)cc(CNCC(O)c2ccccc2)cc1OC (centres undefined)	4.1µM	-	-	-
O=C(COC(=O)CCC(=O)c1cccs1)Nc1cc(S(=O)(=O)N2CCOCC2)ccc1Cl	-	-	.	-
COc1cc(C)ccc1OCCCOc1c(Cl)cccc1Cl	-	-	0.13µM	-
CCOC(=O)CN1C(=O)/C(=C/c2ccccc2Br)Oc2ccccc21	-	-	2.1µM	-
CC1=CC(C)(C)NC(=S)N1c1cccc2cc(S(=O)(=O)O)ccc12	-	-	-	-
O=C(c1ccccc1F)N1CCN(S(=O)(=O)c2ccc(S(=O)(=O)N3CCCCC3)cc2)CC1	-	-	-	-
CN(Cc1ccccc1)C(=S)Nc1cccnc1	-	-	-	-
CN(c1ccccc1)S(=O)(=O)c1ccc(Cl)c(C(=O)Nc2ccc(N3CCOCC3)cc2)c1	?	-	?	16µM
Cc1nn(CC(=O)Nc2ccc(C(=O)N3CCCC3)cc2)c(=O)c2ccccc12	-	-	9.3µM	-
COc1cc(/C=C2\C[C@H]3[C@@H]4CC=C5C[C@@H](N6CCCC6)CC[C@]5(C)[C@H]4CC[C@]3(C)[C@H]2O)cc(OC)c1OC	.	-	.	7.08µM
CCOC(=O)CNc1ncc(C(F)(F)F)cc1Cl	-	-	-	-
Cc1cc(C)c2nc3nc(C)c(C)cc3c(N)c2c1	4.15µM	-	?	-
COc1cccc(-c2cnc3c(NC(C)=O)cc(-c4ccc(S(C)(=O)=O)cc4)cn23)c1	.	-	.	.
COCCNC(=S)N/N=C(\C)c1ccccc1F	?	-	9.3µM	-
Cc1ccc(Cl)cc1Nc1nc(-c2sc(NC(=O)C(C)(C)C)nc2C)cs1	8.3µM	-	5.2µM	-
CC(C)Cc1nnc(NC(=O)c2ccc(-n3cncn3)c([N+](=O)[O-])c2)s1	.	-	.	.
COc1ccc(CCNC(=O)c2cc3c(=O)n4ccccc4nc3n(CCCN3CCOCC3)c2=N)cc1OC	2.3µM	-	2.1µM	?
O=C(OCCN1CCCCC1)C1(c2ccccc2)CCCC1	-	-	-	-
CCNc1nc(NC(C)(C)C)nc(SC(C(C)=O)C(C)=O)n1	-	-	.	-
COc1ccc(C2CC(=O)Oc3c(C(C)C)ccc(C)c32)cc1 (centres undefined)	.	-	.	?
Oc1ccc2c3c1O[C@H]1c4oc5ccccc5c4C[C@@]4(O)[C@@H](C2)N(CC2CC2)CC[C@]314	?	-	4.65µM	-
O=P(O)(c1ccccc1)c1ccccc1O	-	-	12µM	-
Cc1nn(-c2ccccc2)c(Cl)c1/C=N/NC(N)=O	-	-	-	-
O=C(CNc1cccc([N+](=O)[O-])c1)N/N=C/c1ccc([N+](=O)[O-])o1	?	-	-	?
COc1ccc2[nH]c3c(c2c1)CCN1C(=O)N([C@@H](C)C(=O)NCCc2ccc(OC)c(OC)c2)C(=O)[C@]31C	?	-	10µM	?
Cc1ccc(NC(=O)CSc2nnc(Cc3cccn3C)n2-c2ccc(F)cc2)cc1	?	-	?	-
CCN1C(=O)N[C@@H](c2ccccc2)[C@@H](C(=O)OC)[C@H]1C	.	-	.	-
O=C(CSc1nc(-c2ccco2)cc(C(F)(F)F)n1)Nc1ccc(C(=O)N2CCCCC2)cc1	.	-	?	11.2µM
